# Changes are numbered by the printed parent chain.
# Tests used:
# Test in all cases: MITOMI; MITOMI, 295 K (22 C); buffer, salt and pH not stated in the material; high values mean tight binding
# Details in all cases: protein: ivt; label: fluorescent; dsDNA, one strand shown
# MarA wild type (WQR) = target: T1, MarA wild type (WQR) (Escherichia coli, UniProt P0ACH5 1-127)
# T1 sequence: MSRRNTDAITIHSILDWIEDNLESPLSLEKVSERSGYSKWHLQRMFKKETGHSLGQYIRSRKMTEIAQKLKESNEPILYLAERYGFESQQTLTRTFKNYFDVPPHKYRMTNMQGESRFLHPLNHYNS
# Method in brief: (§1)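 Association constants were determined by MITOMI and are expressed for each site relative to the site with the highest affinity for the same protein variant. The MarA protein variants were made with the RTS E. coli HY kit by in vitro transcription and translation and labelled through addition of tRNA-lys-bodipy-fl. Testing covered 64 synthesized mar binding site variants, with fluorescence read on Genepix at 295K.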
# MarA RQR = target: T2, MarA RQR (Escherichia coli, UniProt P0ACH5 1-127, W40R)
# T2 sequence: T1 sequence with W40R
# Method in brief: as §1
# MarA RTR = target: T3, MarA RTR (Escherichia coli, UniProt P0ACH5 1-127, W40R;Q43T)
# T3 sequence: T1 sequence with W40R, Q43T
# Method in brief: as §1
# MarA SAR = target: T4, MarA SAR (Escherichia coli, UniProt P0ACH5 1-127, W40S;Q43A)
# T4 sequence: T1 sequence with W40S, Q43A
# Method in brief: as §1
# MarA TRR = target: T5, MarA TRR (Escherichia coli, UniProt P0ACH5 1-127, W40T;Q43R)
# T5 sequence: T1 sequence with W40T, Q43R
# Method in brief: as §1
Sequence,binding signal (MarA wild type (WQR)),binding signal (MarA RQR),binding signal (MarA RTR),binding signal (MarA SAR),binding signal (MarA TRR)
ATGGAGCGTTTTGCTAAAT,0.262 Ka relative to the best site of the variant,0.119 Ka relative to the best site of the variant,0.191 Ka relative to the best site of the variant,0.506 Ka relative to the best site of the variant,0.392 Ka relative to the best site of the variant
ATGCCCCGTTTTGCTAAAT,0.272 Ka relative to the best site of the variant,0.294 Ka relative to the best site of the variant,0.243 Ka relative to the best site of the variant,0.492 Ka relative to the best site of the variant,0.397 Ka relative to the best site of the variant
ATGCTGCGTTTTGCTAAAT,0.442 Ka relative to the best site of the variant,0.169 Ka relative to the best site of the variant,–,0.521 Ka relative to the best site of the variant,0.588 Ka relative to the best site of the variant
ATGGCCCGTTTTGCTAAAT,0.293 Ka relative to the best site of the variant,0.811 Ka relative to the best site of the variant,1 Ka relative to the best site of the variant,0.552 Ka relative to the best site of the variant,0.382 Ka relative to the best site of the variant
ATGTAACGTTTTGCTAAAT,0.345 Ka relative to the best site of the variant,0.135 Ka relative to the best site of the variant,0.514 Ka relative to the best site of the variant,0.232 Ka relative to the best site of the variant,0.492 Ka relative to the best site of the variant
ATGGCACGTTTTGCTAAAT,1 Ka relative to the best site of the variant,0.647 Ka relative to the best site of the variant,0.432 Ka relative to the best site of the variant,0.741 Ka relative to the best site of the variant,0.392 Ka relative to the best site of the variant
ATGTCGCGTTTTGCTAAAT,0.426 Ka relative to the best site of the variant,0.635 Ka relative to the best site of the variant,0.353 Ka relative to the best site of the variant,0.219 Ka relative to the best site of the variant,0.463 Ka relative to the best site of the variant
ATGCTCCGTTTTGCTAAAT,0.244 Ka relative to the best site of the variant,0.108 Ka relative to the best site of the variant,0.201 Ka relative to the best site of the variant,0.548 Ka relative to the best site of the variant,0.445 Ka relative to the best site of the variant
ATGGACCGTTTTGCTAAAT,0.196 Ka relative to the best site of the variant,0.106 Ka relative to the best site of the variant,0.154 Ka relative to the best site of the variant,0.573 Ka relative to the best site of the variant,1 Ka relative to the best site of the variant
ATGATCCGTTTTGCTAAAT,0.22 Ka relative to the best site of the variant,0.117 Ka relative to the best site of the variant,0.175 Ka relative to the best site of the variant,0.872 Ka relative to the best site of the variant,0.466 Ka relative to the best site of the variant
ATGCGGCGTTTTGCTAAAT,0.318 Ka relative to the best site of the variant,0.0951 Ka relative to the best site of the variant,0.255 Ka relative to the best site of the variant,0.379 Ka relative to the best site of the variant,0.501 Ka relative to the best site of the variant
ATGGGACGTTTTGCTAAAT,0.34 Ka relative to the best site of the variant,0.136 Ka relative to the best site of the variant,–,0.498 Ka relative to the best site of the variant,0.361 Ka relative to the best site of the variant
ATGCCGCGTTTTGCTAAAT,0.414 Ka relative to the best site of the variant,0.195 Ka relative to the best site of the variant,0.245 Ka relative to the best site of the variant,0.468 Ka relative to the best site of the variant,0.561 Ka relative to the best site of the variant
ATGACTCGTTTTGCTAAAT,0.378 Ka relative to the best site of the variant,0.586 Ka relative to the best site of the variant,0.469 Ka relative to the best site of the variant,0.657 Ka relative to the best site of the variant,0.382 Ka relative to the best site of the variant
ATGCCTCGTTTTGCTAAAT,0.454 Ka relative to the best site of the variant,0.232 Ka relative to the best site of the variant,0.235 Ka relative to the best site of the variant,0.486 Ka relative to the best site of the variant,0.474 Ka relative to the best site of the variant
ATGAGTCGTTTTGCTAAAT,0.239 Ka relative to the best site of the variant,0.136 Ka relative to the best site of the variant,0.173 Ka relative to the best site of the variant,0.944 Ka relative to the best site of the variant,0.446 Ka relative to the best site of the variant
ATGTCTCGTTTTGCTAAAT,0.301 Ka relative to the best site of the variant,0.956 Ka relative to the best site of the variant,0.642 Ka relative to the best site of the variant,0.259 Ka relative to the best site of the variant,0.462 Ka relative to the best site of the variant
ATGCACCGTTTTGCTAAAT,0.261 Ka relative to the best site of the variant,0.132 Ka relative to the best site of the variant,0.202 Ka relative to the best site of the variant,0.497 Ka relative to the best site of the variant,0.449 Ka relative to the best site of the variant
ATGAGGCGTTTTGCTAAAT,0.283 Ka relative to the best site of the variant,0.103 Ka relative to the best site of the variant,0.212 Ka relative to the best site of the variant,0.726 Ka relative to the best site of the variant,0.475 Ka relative to the best site of the variant
ATGGATCGTTTTGCTAAAT,0.224 Ka relative to the best site of the variant,0.112 Ka relative to the best site of the variant,0.202 Ka relative to the best site of the variant,0.393 Ka relative to the best site of the variant,0.365 Ka relative to the best site of the variant
ATGACGCGTTTTGCTAAAT,0.362 Ka relative to the best site of the variant,0.33 Ka relative to the best site of the variant,0.382 Ka relative to the best site of the variant,0.905 Ka relative to the best site of the variant,0.302 Ka relative to the best site of the variant
ATGCGACGTTTTGCTAAAT,0.369 Ka relative to the best site of the variant,0.148 Ka relative to the best site of the variant,0.24 Ka relative to the best site of the variant,0.43 Ka relative to the best site of the variant,0.589 Ka relative to the best site of the variant

# — article PMC3315485, “Probing the Informational and Regulatory Plasticity of a Transcription Factor DNA–Binding Domain”
